# In PubChem BioAssay (NCI):
# About 79,000 compounds went through this panel and 15% of them were active in at least one assay; those are over-represented in the sample as a whole. Unmarked numbers belong to inactive results. The source made the active and inactive calls. No stated cut-off is given here; in the data, active means growth inhibition above about 70%; inactive means the rest.
# Assays:
# [1] = NCI Yeast Anticancer Drug Screen. Data for the rad50 strain (AID 155);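 further: 0% = growth of vehicle-only cultures of the same strain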; conditions: S. cerevisiae rad50 strain growth inhibition; at 50.0 µM; stronger effect = higher value
# Summary of the method: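 Cells are treated with compound, grown, and their growth is then scored against vehicle-only cultures of the same repair-deficient yeast strain.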
# [2] = NCI Yeast Anticancer Drug Screen. Data for the mec2-1 strain (AID 157); conditions: S. cerevisiae mec2-1 strain, at 50.0 µM, stronger effect = higher value
# Summary of the method: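 Strain: mec2-1 (DNA repair/cell cycle alteration). Compound exposure, then growth measured; inhibition expressed relative to vehicle.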
# [3] = NCI Yeast Anticancer Drug Screen. Data for the sgs1 mgt1 strain (AID 161);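 further: 0% = growth of cultures given vehicle only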; conditions: S. cerevisiae sgs1 mgt1 strain, at 50.0 µM, stronger effect = higher value
# Summary of the method: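 Test agents were incubated with a DNA-repair-mutant yeast strain. Growth was then read and compared against vehicle-treated controls.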
# [4] = NCI Yeast Anticancer Drug Screen. Data for the cln2 rad14 strain (AID 165);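 further: 0% = growth equal to vehicle treated cultures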; conditions: S. cerevisiae cln2 rad14 strain, at 50.0 µM, stronger effect = higher value
# Summary of the method: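 Compounds are applied to the cln2 rad14 yeast strain, and growth is then compared with that of vehicle-treated cultures to give inhibition.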
# [5] = NCI Yeast Anticancer Drug Screen. Data for the bub3 strain (AID 167); conditions: S. cerevisiae bub3 mutant strain, at 50.0 µM, stronger effect = higher value
# Summary of the method: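 Part of a panel of yeast mutants defective in DNA damage repair or cell cycle regulation. Each strain is grown with compound, and inhibition is calculated relative to solvent-treated cultures.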
# [6] = NCI Yeast Anticancer Drug Screen. Data for the mlh1 rad18 strain (AID 175); conditions: S. cerevisiae mlh1 rad18 strain growth inhibition; at 50.0 µM; stronger effect = higher value
# Summary of the method: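 Read-out is yeast growth inhibition, calculated against vehicle-only controls. The compound was applied to a strain engineered with DNA damage repair alterations.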
Compound,growth inhibition [1],growth inhibition [2],growth inhibition [3],growth inhibition [4],growth inhibition [5],growth inhibition [6]
COc1cc(C=C(c2ccc(N(C)C)cc2)c2ccc(N(C)C)cc2)c2ccccc2c1OC,22.9%,14.5%,3.15%,27.3%,-12.8%,-42.5%
COc1ccc(/C=C(\Cl)c2ccc(OC)cc2)cc1,-2.9%,3.8%,-26.6%,-18.1%,5.6%,-26.8%
O=C(OCC(O)C(O)C(O)C(O)COC(=O)c1ccccc1)c1ccccc1 (stereo unspecified) (tested in a mixture with another compound),-0.9%,3.6%,-0.75%,-29.6%,0.85%,12.2%
COC(=O)C(C#N)(CCC(=O)c1ccccc1)CCC(=O)c1ccccc1,13.3%,17.3%,10.2%,-8.65%,17.8%,9.8%
O=C(CCCCl)CCCCl,12.2%,-10.9%,21.6%,12.6%,-3.6%,19.1%
C=C1OC(C2CCCCC2)=C(C(=O)OCC)C1C (stereo unspecified),-9.6%,-17.2%,-39%,-21.1%,1.9%,-9.45%
NCCCCC(N)C(=O)NCCNc1ccc(NCCNC(=O)C(N)CCCCN)c2c1C(=O)c1ccccc1C2=O (stereo unspecified),11.5%,7.4%,1.45%,-4.85%,-21.5%,-19.1%
Cc1cc(=O)oc2c1ccc1occc(=O)c12,-16.6%,10.4%,-10.3%,4.95%,11.9%,-11%
Clc1ccc(-c2nnc(-c3ccc4ccccc4c3)o2)cc1,-43%,-60.8%,-22.2%,3.1%,-47.5%,-25.4%
O=C(O)CCC(=O)NNc1nc2ccccc2s1,22.1%,2%,29.1%,19.8%,-13.2%,44.4%
Cc1ccc(NC(=O)C(=O)C(C(=O)c2ccc3ccccc3c2)C2OC(=O)c3ccccc32)c(C)c1 (stereo unspecified),45.6%,26.6%,32.9%,11.2%,34.9%,62.2%
[C-]#[N+]C(=C\c1ccc(O)cc1)/C(=C/c1ccc(O)cc1)[N+]#[C-],97.8% (active),98% (active),97.8% (active),96% (active),98.1% (active),98.2% (active)
CCCCC(=O)/C=C/c1ccccc1,12.3%,-8.15%,-3.95%,-46.5%,-6.6%,-3.4%
O=c1/c(=C/c2ccc(Cl)cc2Cl)sc2nc3ccccc3n12,4.1%,-23.4%,-0.15%,-12.8%,-22.5%,-7.45%
CCOc1ccc(C(=O)CCC(=O)Nc2ccc(Br)cc2)cc1,13.1%,5.8%,13.1%,-7.3%,8.75%,20.4%
C=CCc1ccc(C)c(C)c1O,24.4%,3.55%,21.8%,19.1%,5.55%,12.8%
CC(C)CCOCC(O)CNCCN (stereo unspecified),12.6%,2.5%,-14.7%,5.1%,-1%,12.3%
Cc1cc(C)nc(NS(=O)(=O)c2ccc(NC(=O)c3ccc(Cl)c4c(Nc5ccc(S(=O)(=O)Nc6nc(C)cc(C)n6)cc5)c5ccccc5nc34)cc2)n1,28.1%,41.3%,27.8%,34.2%,27.8%,30.4%
O=C(O)CCCCCCCCCCOc1ccc(Cl)cc1,24.2%,-7.9%,10.1%,-3.45%,11%,-33.6%
CC(C)(C)OC(=O)CC(NC(=O)OC(C)(C)C)C(=O)N[C@@H]1CCCC[C@H]1C(=O)OCc1ccccc1 (stereo partly specified),8.3%,15.2%,9.55%,8.35%,14.7%,23.1%
Cc1cccc(C)c1NC(=O)C(=O)CC(=O)CO,-9.45%,-18.3%,14.1%,10.8%,21%,-6.25%

Compound,growth inhibition [1],growth inhibition [2],growth inhibition [3],growth inhibition [4],growth inhibition [5],growth inhibition [6]
O=C(CCC(=O)Nc1ccccc1[N+](=O)[O-])CC(=O)c1ccc(Br)cc1,4.85%,7.75%,-2.95%,9.3%,-13.1%,6.15%
O=c1ccc(O)c[nH]1,12.3%,18.8%,34.7%,9.95%,2.8%,16.1%
CC(C)=CCCC(C)C1CCC2C3CC=C4CC(O)CCC4(C)C3CCC12C (stereo unspecified),34.5%,45%,48.2%,34.4%,12.9%,72.3% (active)
CCOc1ccc(N2C(=O)NC3(c4ccccc4)N(C)C(=O)N(C)C23c2ccccc2)cc1 (stereo unspecified),-2.7%,-7.95%,13.8%,1.3%,17.1%,-16.8%
O=C1C(O)CCN1C1CCCCC1 (stereo unspecified),10.7%,-6.95%,-0.3%,-2.85%,4.55%,0.2%
C=CCOCn1ccc(=O)[nH]c1=O,4.35%,-3.05%,5.85%,3%,3.2%,-3.05%
O=C(/C=C/c1ccc(Cl)cc1)c1cccs1,-2.85%,-14.3%,36.6%,1.25%,9.55%,-7.75%
CC(=O)Nc1ccc(S(=O)(=O)[N-]C2C(=O)c3ccccc3C(=O)C2[n+]2ccccc2)cc1 (stereo unspecified),25.4%,23.1%,28%,-0.35%,27.8%,-1.8%
CCN(CC)CCCNc1nc2ccccc2c2[nH]c3ccc(OC)cc3c12,-37.4%,-26.2%,-41.9%,-36.8%,-40%,-28.2%
CCCCCCCCC(=O)N1CCOCC1,17.4%,7.15%,18.3%,16.4%,-0.8%,8.8%
S=c1nc(NCc2ccccc2)[nH]c2[nH]ncc12,-6.55%,-17.2%,-1.6%,-17.2%,-21%,-2.55%
CCOC(=O)NC(S(=O)(=O)O)S(=O)(=O)O,0.6%,9.8%,-25.1%,-9.8%,16.1%,18.5%
NC(C(F)(F)F)(C(F)(F)F)P(=O)(Cc1ccccc1)Cc1ccccc1,-8.35%,-47.4%,-18.7%,-13.8%,-23.1%,7.85%
[Cl][Ce]([Cl])[Cl],28.1%,14.2%,24.9%,16.4%,24.1%,15.6%
CCOC(=O)C(C)(Cc1ccco1)C(=O)OCC,-16.1%,-10.3%,-5.2%,-33.5%,14.4%,-12.3%
CC(=O)OC(C)C1(C)CCC2CCCC(C)(C)C2C1 (stereo unspecified),-6.4%,-5.15%,-11.9%,0.7%,9.45%,-13.7%
O=Cc1sccc1NC(=O)c1ccccc1,2.65%,-14.6%,-18%,-18.1%,-7.5%,9.15%
CCOC(=O)C(NC(=O)CC)(Nc1ccc(S(=O)(=O)Nc2onc(C)c2C)cc1)C(F)(F)F (stereo unspecified),-6.35%,-15.4%,-8.85%,15.6%,-6.4%,-17.4%
CC(O)C1C(C(=O)O)C2C(C)OC(=O)C12 (stereo unspecified),-0.6%,-3.4%,-0.8%,52.5%,2.45%,15.5%
Cc1cc2nnnn2c2ccccc12,-30.1%,-20.6%,-17.1%,-2.35%,-6.8%,-19.8%
